A selection: hits, their analogues and other compounds. The true share with any hit is near 5.9%.
Gal4-VP16 FLuc = Gal4-VP16 reporter inhibition counter-screen; Drosophila S2 Gal4-VP16 UAS-luciferase, luminescence, 20 h; Potency, µM (series often up to 53.6 µM), for inactives: at the highest dose activity, negative = inhibition, actives largely listed as inhibitors; hit rate 3.5% among 310,000;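 further: Gal4-VP16 expression switched on by copper sulfate through the metallothionein promoter; potency means the concentration at half of the fitted maximal effect; nearly all actives have a fitted effect of over 50% in size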
TrxR1 inh = inhibitors of rat thioredoxin reductase 1; O89049; recombinant rTrxR1, NADPH fluorescence consumption, selenite substrate; Potency, µM (top dose mostly 114 µM), inactives show top-dose activity change, negative = inhibition, actives largely listed as inhibitors; hit rate 1% among 390,000; further: potency means the concentration at half of the fitted maximal effect; nearly all actives have a fitted effect of over 65% in size
Target sequence (O89049 whole entry, looked up): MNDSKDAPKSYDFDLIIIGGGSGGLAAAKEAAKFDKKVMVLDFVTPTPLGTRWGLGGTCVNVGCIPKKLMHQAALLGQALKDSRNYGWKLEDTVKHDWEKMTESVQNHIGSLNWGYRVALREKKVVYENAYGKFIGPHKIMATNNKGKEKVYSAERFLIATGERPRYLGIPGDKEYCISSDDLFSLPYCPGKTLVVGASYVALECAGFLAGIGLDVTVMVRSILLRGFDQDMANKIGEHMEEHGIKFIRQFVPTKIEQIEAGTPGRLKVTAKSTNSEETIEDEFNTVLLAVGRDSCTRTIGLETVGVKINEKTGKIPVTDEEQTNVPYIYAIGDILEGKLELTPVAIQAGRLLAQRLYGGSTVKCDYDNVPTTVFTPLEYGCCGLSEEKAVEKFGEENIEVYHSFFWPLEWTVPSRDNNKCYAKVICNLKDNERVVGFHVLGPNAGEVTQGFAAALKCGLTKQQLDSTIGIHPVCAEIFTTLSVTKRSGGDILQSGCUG
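Rat TrxR1 (90 nM in the dispensed reagent) was pre-reduced with 400 uM NADPH for 5 min at room temperature, then incubated with compound for 15 min. After 400 uM selenite was added, NADPH fluorescence (Ex 340/Em 450 nm) was followed for 8 min.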
FBPA coupling cs = coupling enzyme interference in Giardia aldolase counter-screen | hit rate 0.67% among 290,000 | coupling enzyme system counterscreen, AmpLite Red fluorescence | activity change, negative = inhibition, % at 58.2 µM, hits read low; in the data active means activity change below about -30%
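Counterscreen lacking aldolase: glyceraldehyde-3-phosphate coupling-enzyme reagent preincubated 10 min at RT with compound (at 57.5 uM final), then substrate/coupling system with AmpLite Red added; fluorescence read at 525/598 nm after 20 min RT.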
GALK inhibitor = galactokinase (human) inhibition. P51570. Purified GALK, Kinase-Glo residual ATP luminescence. Potency, µM (doses to about 57.5 µM), for the others: at the highest dose activity change, negative = inhibition, hits mostly inhibitors. hit rate 0.007% among 270,000; further: potency means the concentration at half of the fitted maximal effect
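GALK at 5 nM final was combined with compound, 35 uM ATP and 100 uM galactose in HEPES pH8.0 with MgCl2 and DTT. The reaction ran one hour at room temperature before luminescent ATP detection.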
RORgamma inh = inhibitors of mouse ROR gamma transcriptional activity; P51450; Drosophila S2 Gal4-RORgamma UAS-luciferase reporter, 20 h; Potency, µM (top dose mostly 53.6 µM), for inactives: top-dose activity change, negative = inhibition, most hits filed as inhibitors; hit rate 5.4% among 310,000; further: potency means the concentration at half of the fitted maximal effect; nearly all actives have a fitted effect of over 60% in size
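Drosophila S2 cells stably expressing Gal4-DBD/mouse RORγ fusion under metallothionein promoter plus UAS-luciferase; compound 1 h, then 700 uM CuSO4 induction for 20 h at ambient temperature; inhibition read as reduced luminescence.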
TrxR1 substrate = rat thioredoxin reductase 1 substrate activity | O89049 | purified TrxR1 substrate turnover, NADPH consumption readout | Potency, µM (titrated, usually from 114 µM), without a hit: at the top dose activity change, negative = substrate turnover | hit rate 0.01% among 390,000; further: potency means the concentration at half of the fitted maximal effect; nearly all actives have a fitted effect of over 50% in size
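Rat TrxR1, dispensed at 90 nM, was prereduced with 400 uM NADPH (final) for 5 min at ~22 deg C, then incubated with compound 15 min before 400 uM selenite. A first-read NADPH fluorescence drop versus no-compound background flagged substrates.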
* = called active by the depositor; ? = inconclusive; . = not tested or not shown; [ ] = dose if it differs, or a comment. Unless noted, the call rests on the fitted dose curve; in most records, active means well fitted curve in the direction sought with a large enough effect; inconclusive means small, poorly fitted or top-dose-only effect, or another doubt; inactive means no such curve, though single readings can be large; an effect the other way counts as inactive or inconclusive. On the % scale 0 is the no-effect control and ±100 the full control effect.

SMILES	Gal4-VP16 FLuc	TrxR1 inh	FBPA coupling cs	GALK inhibitor	RORgamma inh	TrxR1 substrate
S=C(NCCN1CCOCC1)C(=S)NCCN1CCOCC1	.	9%[2.29 µM]	.	.	.	-1%[2.29 µM]
C=CCNC(=S)N/N=C/c1cn(C)c2ccccc12	-9%	12%[57.1 µM]	0	4%	27%	-3%[2.29 µM]
O=[N+]([O-])c1ccc(Sc2cccc3cccnc23)c2cccnc12	?	14%	-34*	1%	-16%	-1%
c1ccc(Oc2c3ccccc3nc3ccccc23)cc1	2%	8.9µM*	4	1%	-16%	13%[57.1 µM]
CSc1ncccc1C(=O)Nc1ncc(C)s1	-21%	8%	0	3%	11µM*	-2%
CSc1oc(-c2ccc(F)cc2)nc1S(=O)(=O)c1ccccc1	0%	13%	1	1%	?	-4%
C#CCOc1c(Br)cc(/C=N\NC(=O)CN2CCOCC2)cc1OCC	35µM*	-12%	1	-3%	12%	-4%
COc1ccc(-n2c(=S)[nH]c3c(sc(=S)n3-c3ccccc3)c2=O)c(OC)c1	-4%	-15%[57.1 µM]	1	-7%	-21%	12%[57.1 µM]
CC(C)Cn1c(-c2cccc(S(=O)(=O)N3CCOCC3)c2)n[nH]c1=S	.	-11%	.	.	.	0%
CCOC(=O)c1c(-c2ccc(C)cc2)csc1NC(=O)c1cc(-c2ccc(OC)cc2)on1	.	24%	.	.	.	4%
COc1cccc(/C=N/Nc2nccnc2Cl)c1O	7.1µM*	-7%	-1	14%	3.2µM*	-13%
O=C(c1ccncc1)N1CCC2(CCCN(c3ccc(-c4ccccc4)cc3)C2)CC1	-9%	.	0	.	-20%	.
S=C(Nc1ccc2nccnc2c1)N1CCOCC1	?	5%[57.1 µM]	-34*	-2%	4%	5%[57.1 µM]
CS(=O)(=O)N1CCN(c2ccc([N+](=O)[O-])cc2F)CC1	-6%	4%[57.1 µM]	0	7%	-10%	-1%[57.1 µM]
Cc1ccc2ncccc2c1NS(=O)(=O)c1ccccc1	-3%	15%[57.1 µM]	0	7%	?	7%[57.1 µM]
C#CC(=O)CC1(CN(Cc2ccccc2)C(=O)OC(C)(C)C)CCCCC1	.	2µM*	.	.	.	-5%
CCN(CC)CCn1c(=N)n(CCOc2ccccc2Cl)c2ccccc21	.	30%	.	.	.	10%
Cc1nc(-c2ccc(NC(=O)c3ccco3)cc2)cs1	4.5µM*	24%	0	-6%	3.5µM*	0%
O=C(Cc1ccc(F)cc1)NCC1CCCO1 (stereo not drawn)	-21%	16%	4	0%	11µM*	4%
O=S(=O)(c1cccc(NC(=S)N2CCN(c3ccc(F)cc3)CC2)c1)C(F)F	?	-2%	-1	0%	41%	-10%
C=CCNc1nc(-c2ccc(OC)cc2OC)cs1	18µM*	24%	0	-1%	9%	5%
CC(/C=C1\SC(=S)N(CCC(=O)Nc2ccc(O)cc2)C1=O)=C\c1ccccc1	14µM*	4%	1	1%	14µM*	-7%
Cc1ccc(NC(=S)NNc2ncc(C(F)(F)F)cc2Cl)cc1	11µM*	-19%[57.1 µM]	2	0%	13µM*	2%[57.1 µM]
Cc1ccc(NC(=O)CSc2nnc(-c3ccccc3C)o2)cc1C	?	12%	0	-4%	14µM*	-2%
CCOC(=O)c1c(C)c(C(=O)NCc2cccs2)c(C)n1C	-1%	17%	4	-2%	?	-5%
COC(=O)Oc1c(Br)c(=O)oc2ccccc12	.	7.9µM*	.	.	.	-2%
CSc1ccc(-c2nnc(NC(=O)c3ccc4c(c3)OCCO4)o2)cc1	.	14%[57.1 µM]	.	.	.	-1%[57.1 µM]

Screening data from PubChem BioAssay.
